In PubChem BioAssay AID1159580 (chemical genetic matrix, 2015):
“And” between values parts separate entries of the source, which are not always exact repeats. Equal entries are not always repeated. The whole screen tested about 5,500 compounds, of which about 2,000 (36%) were called active. Another 18% or so got no clear call; they are omitted. Cut-off read from the data, not from the text of the source: active = normalized growth mostly below about 0.91 (no sharp cut-off); inconclusive = no clear call, values can overlap the other calls; inactive = mostly above about 0.92. This is one part of the list.

Assay: chemical genetic growth profiling, strain panel (AID 1159580);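 note: tested at 20 µM; growth read once vehicle control cultures reached saturation at 30 °C; 1 = growth at the plate median or of vehicle wells; lower values mean less growth of the strain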
Details: growth OD

Measured: normalized growth

CC1(C)C2(Cl)C(Cl)C(Cl)C(Cl)(C(Cl)Cl)C1(Cl)C2Cl (configuration not stated)
active: S. cerevisiae deletion strains, locus YLR418C, strain cdc73, active compounds read low 0.755 | S. cerevisiae deletion strains, locus YNL307C, strain MCK1, active compounds read low 0.544 | S. cerevisiae deletion strains, locus YOR184W, strain ser1, active compounds read low 0.809 | S. cerevisiae deletion strains, locus YPR163C, strain tif3, active compounds read low 0.91
inactive: S. cerevisiae deletion strains, locus YAL013W, strain DEP1, active compounds read low 0.98 | S. cerevisiae deletion strains, locus YBR021W, strain FUR4, active compounds read low 0.985 | S. cerevisiae deletion strains, locus YBR229C, strain ROT2, active compounds read low 0.985 | S. cerevisiae deletion strains, locus YCL029C, strain bik1, active compounds read low 0.982 | S. cerevisiae deletion strains, locus YDL035C, strain GPR1, active compounds read low 0.947 | S. cerevisiae deletion strains, locus YDL074C, strain BRE1, active compounds read low 0.918 | S. cerevisiae deletion strains, locus YDL101C, strain DUN1, active compounds read low 0.982 | S. cerevisiae deletion strains, locus YDL134C, strain PPH21, active compounds read low 0.981 | S. cerevisiae deletion strains, locus YDL185W, strain tfp1, active compounds read low 0.976 | S. cerevisiae deletion strains, locus YDL192W, strain arf1, active compounds read low 0.98 | S. cerevisiae deletion strains, locus YDR101C, strain arx1, active compounds read low 0.993 | S. cerevisiae deletion strains, locus YDR150W, strain NUM1, active compounds read low 0.994 | S. cerevisiae deletion strains, locus YDR162C, strain NBP2, active compounds read low 0.968 | S. cerevisiae deletion strains, locus YDR318W, strain mcm21, active compounds read low 0.95 | S. cerevisiae deletion strains, locus YDR388W, active compounds read low 0.964 | S. cerevisiae deletion strains, locus YDR502C, strain sam2, active compounds read low 0.957 | S. cerevisiae deletion strains, locus YEL061C, strain CIN8, active compounds read low 0.992 | S. cerevisiae deletion strains, locus YER110C, active compounds read low 0.984 | S. cerevisiae deletion strains, locus YER155C, strain BEM2, active compounds read low 1 | S. cerevisiae deletion strains, locus YER167W, strain BCK2, active compounds read low 0.975 | S. cerevisiae deletion strains, locus YGL078C, strain dbp3, active compounds read low 0.982 | S. cerevisiae deletion strains, locus YGL086W, strain mad1, active compounds read low 0.962 | S. cerevisiae deletion strains, locus YGL248W, strain PDE1, active compounds read low 0.979 | S. cerevisiae deletion strains, locus YGR078C, strain PAC10, active compounds read low 0.94 | S. cerevisiae deletion strains, locus YGR135W, strain pre9, active compounds read low 0.951 | S. cerevisiae deletion strains, locus YGR229C, strain SMI1, active compounds read low 0.865 | S. cerevisiae deletion strains, locus YGR252W, strain gcn5, active compounds read low 0.956 | S. cerevisiae deletion strains, locus YHR030C, strain SLT2, active compounds read low 0.995 and 0.96 | S. cerevisiae deletion strains, locus YHR079C, strain IRE1 (second series), active compounds read low 0.975 | S. cerevisiae deletion strains, locus YHR079C, strain IRE1, active compounds read low 0.946 | S. cerevisiae deletion strains, locus YHR094C, strain hxt1, active compounds read low 0.981 | S. cerevisiae deletion strains, locus YHR129C, strain ARP1, active compounds read low 0.984 | S. cerevisiae deletion strains, locus YHR200W, strain rpn10, active compounds read low 0.979 | S. cerevisiae deletion strains, locus YIL066C, strain RNR3, active compounds read low 0.891 | S. cerevisiae deletion strains, locus YIL073C, strain SPO22, active compounds read low 0.829 | S. cerevisiae deletion strains, locus YIL125W, strain kgd1, active compounds read low 0.981 | S. cerevisiae deletion strains, locus YIR030C, strain dcg1, active compounds read low 0.978 | S. cerevisiae deletion strains, locus YJL095W, strain BCK1, active compounds read low 0.954 and 0.978 | S. cerevisiae deletion strains, locus YJL134W, strain LCB3, active compounds read low 0.991 | S. cerevisiae deletion strains, locus YJL168C, strain set2, active compounds read low 0.978 | S. cerevisiae deletion strains, locus YJL187C, strain SWE1 (second series), active compounds read low 0.983 | S. cerevisiae deletion strains, locus YJR043C, strain POL32, active compounds read low 1.01 | S. cerevisiae deletion strains, locus YJR066W, strain TOR1, active compounds read low 0.935 | S. cerevisiae deletion strains, locus YJR075W, strain HOC1, active compounds read low 0.954 | S. cerevisiae deletion strains, locus YKL009W, strain mrt4, active compounds read low 0.971 | S. cerevisiae deletion strains, locus YKL068W, active compounds read low 0.971 | S. cerevisiae deletion strains, locus YKL085W, strain MDH1 (second series), active compounds read low 0.968 | S. cerevisiae deletion strains, locus YKL085W, strain MDH1, active compounds read low 0.968 | S. cerevisiae deletion strains, locus YKL190W, strain CNB1, active compounds read low 0.989 | S. cerevisiae deletion strains, locus YKR001C, strain vps1, active compounds read low 0.932 | S. cerevisiae deletion strains, locus YLR039C, strain RIC1, active compounds read low 0.79 | S. cerevisiae deletion strains, locus YLR058C, strain SHM2, active compounds read low 0.978 | S. cerevisiae deletion strains, locus YLR102C, strain apc9, active compounds read low 0.986 | S. cerevisiae deletion strains, locus YLR113W, strain HOG1, active compounds read low 0.948 | S. cerevisiae deletion strains, locus YLR262C, strain YPT6, active compounds read low 0.768 | S. cerevisiae deletion strains, locus YLR268W, strain sec22, active compounds read low 0.956 | S. cerevisiae deletion strains, locus YLR330W, strain CHS5, active compounds read low 0.992 | S. cerevisiae deletion strains, locus YLR342W, strain FKS1 (second series), active compounds read low 0.893 | S. cerevisiae deletion strains, locus YLR371W, strain rom2, active compounds read low 0.986 | S. cerevisiae deletion strains, locus YML016C, strain PPZ1, active compounds read low 0.984 | S. cerevisiae deletion strains, locus YML032C, strain rad52, active compounds read low 0.954 | S. cerevisiae deletion strains, locus YML124C, strain tub3, active compounds read low 0.982 | S. cerevisiae deletion strains, locus YMR078C, strain ctf18, active compounds read low 0.961 | S. cerevisiae deletion strains, locus YMR223W, strain ubp8, active compounds read low 0.939 | S. cerevisiae deletion strains, locus YMR263W, strain SAP30, active compounds read low 0.993 | S. cerevisiae deletion strains, locus YMR307W, strain GAS1, active compounds read low 0.887 | S. cerevisiae deletion strains, locus YNL067W, strain RPL9B, active compounds read low 0.987 | S. cerevisiae deletion strains, locus YNL128W, strain TEP1, active compounds read low 0.993 | S. cerevisiae deletion strains, locus YNL153C, strain GIM3, active compounds read low 0.986 | S. cerevisiae deletion strains, locus YNL183C, strain NPR1, active compounds read low 0.943 | S. cerevisiae deletion strains, locus YNL233W, strain BNI4, active compounds read low 0.989 | S. cerevisiae deletion strains, locus YNL250W, strain rad50, active compounds read low 0.969 | S. cerevisiae deletion strains, locus YNL271C, strain bni1, active compounds read low 0.97 | S. cerevisiae deletion strains, locus YNL298W, strain CLA4, active compounds read low 0.971 | S. cerevisiae deletion strains, locus YNL322C, strain KRE1, active compounds read low 0.994 | S. cerevisiae deletion strains, locus YNR052C, strain pop2, active compounds read low 0.963 | S. cerevisiae deletion strains, locus YOL006C, strain TOP1, active compounds read low 0.867 | S. cerevisiae deletion strains, locus YOL012C, strain htz1 0.99 | S. cerevisiae deletion strains, locus YOL147C, strain pex11, active compounds read low 0.982 | S. cerevisiae deletion strains, locus YOR061W, strain CKA2, active compounds read low 0.994 | S. cerevisiae deletion strains, locus YOR069W, strain VPS5, active compounds read low 0.984 | S. cerevisiae deletion strains, locus YOR136W, strain idh2, active compounds read low 0.966 | S. cerevisiae deletion strains, locus YOR144C, strain elg1, active compounds read low 0.981 | S. cerevisiae deletion strains, locus YOR231W, strain MKK1, active compounds read low 0.964 | S. cerevisiae deletion strains, locus YOR316C, strain cot1, active compounds read low 0.977 | S. cerevisiae deletion strains, locus YPL055C, strain LGE1, active compounds read low 0.96 | S. cerevisiae deletion strains, locus YPL241C, strain CIN2, active compounds read low 0.993 | S. cerevisiae deletion strains, locus YPL256C, strain CLN2, active compounds read low 0.9 | S. cerevisiae deletion strains, locus YPR119W, strain clb2, active compounds read low 0.976 | S. cerevisiae deletion strains, locus YPR141C, strain kar3, active compounds read low 0.957 | S. cerevisiae deletion strains, locus YPR167C, strain met16, active compounds read low 0.974 | S. cerevisiae deletion strains, strain wtn01, active compounds read low 0.966 | S. cerevisiae strains, strain wild type, active compounds read low 0.986
